# What was measured:
# Assay in all cases: PBM binding z-score (relative to random genomic background probes); higher = stronger binding; sequences stand for … in GC…GCGATTGACAGCGTAGAATGAAGG
# [1] = tested on: PPARg:RXRa DBDmut IVT, anti-RXR (DBD mutation: RXRa K156A/R161A, NR concentration 270 nM, RXRa partner concentration 90 nM)
# Summary of the method: (§1)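 On custom Agilent 4×180K arrays, double-stranded probes with 34-nt variable regions carried direct-repeat seeds, single-nucleotide variants, half-site ablations or random human genomic background. Ligand-free nuclear receptor dimers were applied for 1 h, and binding was read with antibodies against each partner (one per run). Binding z-scores come from regression-normalized fluorescence, with the random background probes as reference.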
# [2] = tested on: PPARg:RXRa IVT, anti-PPARg (NR concentration 270 nM, RXRa partner concentration 90 nM)
# Summary of the method: as §1
# [3] = tested on: PPARg DBDmut:RXRa IVT, anti-PPARg (DBD mutation: PPARg1 K132A/R137A, NR concentration 270 nM, RXRa partner concentration 90 nM)
# Summary of the method: as §1
# [4] = tested on: PPARg DBDmut IVT, anti-PPARg (DBD mutation: PPARg1 K132A/R137A, NR concentration 270 nM)
# Summary of the method: as §1
# [5] = tested on: PPARg homodimer (NR concentration 180 nM)
# Summary of the method: as §1
# [6] = tested on: PXR:RXRa (NR concentration 270 nM, RXRa partner concentration 90 nM)
# Summary of the method: as §1
# [7] = tested on: PXR homodimer (NR concentration 270 nM)
# Summary of the method: as §1
# [8] = tested on: RARa:RXR (NR concentration 270 nM, RXRa partner concentration 90 nM)
# Summary of the method: as §1
# [9] = tested on: RARa homodimer (NR concentration 270 nM)
# Summary of the method: as §1
# [10] = tested on: RARb:RXRa (NR concentration 270 nM, RXRa partner concentration 90 nM)
# Summary of the method: as §1
# [11] = tested on: RARb homodimer (NR concentration 270 nM)
# Summary of the method: as §1
# [12] = tested on: RARg:RXRa (NR concentration 270 nM, RXRa partner concentration 90 nM)
# Summary of the method: as §1
# [13] = tested on: RARg homodimer (NR concentration 270 nM)
# Summary of the method: as §1
# [14] = tested on: RXRa DBDmut IVT, anti-RXR (DBD mutation: RXRa K156A/R161A, NR concentration 90 nM)
# Summary of the method: as §1
# [15] = tested on: RXRa homodimer (NR concentration 180 nM)
# Summary of the method: as §1
# [16] = tested on: THRa:RXRa (NR concentration 90 nM, RXRa partner concentration 90 nM)
# Summary of the method: as §1
# [17] = tested on: THRa homodimer (NR concentration 90 nM)
# Summary of the method: as §1
# [18] = tested on: VDR:RXRa (NR concentration 270 nM, RXRa partner concentration 90 nM)
# Summary of the method: as §1
# [19] = tested on: VDR homodimer (NR concentration 270 nM)
# Summary of the method: as §1
Sequence,PBM binding z-score [1],PBM binding z-score [2],PBM binding z-score [3],PBM binding z-score [4],PBM binding z-score [5],PBM binding z-score [6],PBM binding z-score [7],PBM binding z-score [8],PBM binding z-score [9],PBM binding z-score [10],PBM binding z-score [11],PBM binding z-score [12],PBM binding z-score [13],PBM binding z-score [14],PBM binding z-score [15],PBM binding z-score [16],PBM binding z-score [17],PBM binding z-score [18],PBM binding z-score [19]
ACTATTAGTTGACTTTGGGCAACCGATACGACGC,-0.00927,0.141,1.83,1.67,0.55,0.0456,0.199,0.481,0.975,0.454,0.274,0.43,0.635,0.79,0.476,0.55,0.0342,0.238,0.298
ATCTCTAGGTAAAGATAGTTCAGTGCATGCAAAT,2.3,1.49,1.11,1.06,0.899,1.1,1.29,0.26,0.906,0.853,1.11,0.406,0.733,-0.0342,0.191,0.926,0.229,0.777,1.15
CAAACTAGGTGAAAGGTCAAAGTCGAGCCAACCA,8.64,9.19,5.27,2.48,8.98,6.14,1.76,8,3.76,5.05,4.61,7.35,6.17,2.27,8.91,4.19,1.31,5.23,2.49
TCTGCTAGGTCAACGATGGTCAGCAAATCTGCTA,3.85,4.18,0.827,0.166,0.381,1.47,-0.599,2.12,-0.686,4.26,3.35,3.94,5.26,0.984,2.45,3.17,0.756,1.64,-0.402
CCAGACAGGTGAACGGTAACTCAGTCTGGTACGC,1.49,1.08,-0.573,-0.154,0.0136,-0.325,-0.355,-0.289,-0.204,0.99,0.435,0.292,0.535,-0.0435,0.416,0.0165,-0.646,-0.205,-0.453
CCTGACGGGTCAAGGTTATAGCACGGGTGGTACG,0.0106,1.52,-0.561,-0.647,1.94,2.74,0.233,3.65,0.717,3.78,3.21,4.37,4.65,0.202,4.64,2.63,0.682,2.74,1.34
TCTTGTAGATCAACAAGAGGTTAAGAAAGATCGA,1.35,0.865,0.785,0.787,-0.0436,1.27,0.0734,1.63,-0.225,0.99,0.756,1.56,0.53,-0.00375,1.4,1.22,-0.94,1.08,-0.26
GCAGACAGGTGAAACGCAGGTAACTCGGGGTGGC,0.722,0.559,-0.371,-1.17,-0.333,0.0221,-0.587,0.361,-1.06,0.754,0.185,0.966,0.131,-0.847,0.633,1.55,-0.0919,-0.198,-0.486
GCTGCTAGGTCAACTCATGGTCAGCTAAAGCTCG,4.52,4.36,-0.224,0.163,1.2,1.83,-0.544,2.76,0.409,4.46,3.69,5.16,5.42,1.45,2.86,3.17,1.15,1.71,0.269
CCGACTGGGGCAGAGGTTACCATACTCAGTACGA,3.08,4.26,-0.117,-0.682,1.22,0.917,-0.23,1.94,-0.251,1.34,1.64,1.81,1.16,0.0849,2.24,1.14,0.0259,0.52,0.131
CAAACTAGGGCAAGAGGTCAAAGTCCGCTTCCCG,6.91,7.47,1.69,0.0985,3,5.35,1.49,5.98,1.61,4.51,5.19,6.21,5.15,1.74,6.17,3.87,1.23,5.08,3.3
ACTTACGGGTCATCGAGGTTATAGCACGCGTATA,2.89,4.16,1.78,1.14,2.09,5.14,4.1,4.92,1.11,4.11,3.64,5.43,4.96,2.98,6.18,4.03,1.28,7.51,4.26
TCAATTAGTTGAAGGGCAACCGACGAGTCCGTTT,1.84,0.225,-0.0622,0.241,-0.0858,0.533,0.791,0.357,-0.199,1.54,1.28,0.369,0.258,1.02,0.562,0.164,-0.267,0.667,1.42
TTACCAAGGTGAGCTGAGGTCGTTTATCCAACTC,0.956,1.9,-0.2,-0.389,-0.278,4.87,0.621,1.58,-1.08,1.53,1.47,1.08,0.862,0.292,1.27,4.58,2.09,4.32,2.23
ACTAGCAGGCCAATGGTCACTCAAGATTAGTCCG,0.92,0.714,-0.0875,-0.449,0.0967,-0.626,-0.69,-0.449,-0.683,0.677,0.496,0.131,0.545,-0.107,0.0416,-0.312,-0.672,-0.614,-0.707
